Data on one sequence can be found in article PMC7862700, “An all-to-all approach to the identification of sequence-specific readers for epigenetic DNA modifications on cytosine”.

What all share (test): DAPPL (digital affinity profiling via proximity ligation, sequencing); 10 mM Tris-HCl pH 7.5, 50 mM NaCl, 1 mM DTT, 4% glycerol, room temperature, 30 min; GST-TFs on glutathione beads, 16-mer random dsDNA library, 0.1% formaldehyde crosslink after washing; high values mean tight binding
One test concerns the target T1, FEV (Homo sapiens, UniProt Q99581 1-238).
T1 sequence: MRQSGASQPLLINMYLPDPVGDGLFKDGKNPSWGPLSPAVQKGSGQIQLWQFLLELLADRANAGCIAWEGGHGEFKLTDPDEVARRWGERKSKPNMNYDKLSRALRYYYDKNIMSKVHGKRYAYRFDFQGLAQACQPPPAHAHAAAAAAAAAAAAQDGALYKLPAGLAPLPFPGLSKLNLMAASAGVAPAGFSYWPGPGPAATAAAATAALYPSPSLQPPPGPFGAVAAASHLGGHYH
Particulars: protein: recombinant; tags: N-terminal GST; dsDNA, one strand shown. The procedure, abridged: (§1)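 After expression in yeast as GST fusions, human transcription factors were bound to glutathione beads, DNA-barcoded and mixed with a tag-only sample. The pools were incubated with 200 nmole of a 16-mer random double-stranded DNA library in Tris/NaCl/DTT/glycerol buffer (30 min, room temperature), washed and crosslinked with 0.1% formaldehyde. Proximity ligation with BsaI/T4 ligase ran for 1 h at 37 °C, before PCR amplification and sequencing on an Illumina NextSeq500. Binding signal is a hexamer's read frequency for a factor divided by its frequency for the tag-only sample.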

The next test deals with ETV5 (Homo sapiens, UniProt P41161 1-510). To be noted: protein: recombinant; tags: N-terminal GST; dsDNA, one strand shown. The procedure, abridged:
as §1

Another test has as its target HSF1 (Homo sapiens, UniProt Q00613 1-529). To be noted: protein: recombinant; tags: N-terminal GST; chain copies: 3; dsDNA, one strand shown. The procedure, abridged:
as §1

The target of the next test is T2, SPIC (Homo sapiens, UniProt Q8N5J4 1-248).
T2 sequence: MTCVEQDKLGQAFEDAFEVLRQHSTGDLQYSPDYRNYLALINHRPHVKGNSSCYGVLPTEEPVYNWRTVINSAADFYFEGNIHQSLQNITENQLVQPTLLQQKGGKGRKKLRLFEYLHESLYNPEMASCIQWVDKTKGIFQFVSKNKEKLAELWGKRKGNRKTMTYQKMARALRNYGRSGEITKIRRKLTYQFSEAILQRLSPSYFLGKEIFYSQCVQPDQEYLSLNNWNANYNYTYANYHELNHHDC
Particulars: protein: recombinant; tags: N-terminal GST; dsDNA, one strand shown. Summed up: as §1

The next test addresses ELF4 (Homo sapiens, UniProt Q99607 1-663). Particulars: protein: recombinant; tags: N-terminal GST; dsDNA, one strand shown. The procedure, abridged: as §1
For a further test, the target named is T3, ELK4 (Homo sapiens, UniProt P28324-2 1-405).
T3 sequence: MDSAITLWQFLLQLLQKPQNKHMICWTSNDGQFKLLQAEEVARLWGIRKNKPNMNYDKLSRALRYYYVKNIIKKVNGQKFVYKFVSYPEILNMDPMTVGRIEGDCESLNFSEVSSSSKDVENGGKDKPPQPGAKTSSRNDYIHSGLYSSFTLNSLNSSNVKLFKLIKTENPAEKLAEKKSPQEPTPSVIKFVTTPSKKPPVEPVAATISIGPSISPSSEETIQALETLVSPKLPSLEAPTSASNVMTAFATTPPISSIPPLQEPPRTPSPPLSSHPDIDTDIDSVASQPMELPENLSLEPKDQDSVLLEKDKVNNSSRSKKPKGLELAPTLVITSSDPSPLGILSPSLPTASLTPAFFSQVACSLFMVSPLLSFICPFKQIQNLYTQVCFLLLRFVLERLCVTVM
Particulars: protein: recombinant; tags: N-terminal GST; dsDNA, one strand shown. The procedure, abridged: as §1

The next test addresses T4, ETV2 (Homo sapiens, UniProt O00321 1-342).
T4 sequence: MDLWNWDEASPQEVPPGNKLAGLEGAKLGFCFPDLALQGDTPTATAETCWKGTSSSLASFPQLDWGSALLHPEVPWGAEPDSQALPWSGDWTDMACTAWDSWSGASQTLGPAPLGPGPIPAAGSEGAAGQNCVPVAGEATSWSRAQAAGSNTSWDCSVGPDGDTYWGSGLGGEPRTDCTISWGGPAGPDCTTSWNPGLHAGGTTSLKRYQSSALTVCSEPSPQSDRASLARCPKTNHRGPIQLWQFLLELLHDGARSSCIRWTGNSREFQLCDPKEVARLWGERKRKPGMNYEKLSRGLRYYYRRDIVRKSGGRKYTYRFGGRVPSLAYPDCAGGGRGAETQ
Particulars: protein: recombinant; tags: N-terminal GST; dsDNA, one strand shown. The procedure, abridged: as §1

The next test has as its target T5, ELF3 (Homo sapiens, UniProt P78545 1-371).
T5 sequence: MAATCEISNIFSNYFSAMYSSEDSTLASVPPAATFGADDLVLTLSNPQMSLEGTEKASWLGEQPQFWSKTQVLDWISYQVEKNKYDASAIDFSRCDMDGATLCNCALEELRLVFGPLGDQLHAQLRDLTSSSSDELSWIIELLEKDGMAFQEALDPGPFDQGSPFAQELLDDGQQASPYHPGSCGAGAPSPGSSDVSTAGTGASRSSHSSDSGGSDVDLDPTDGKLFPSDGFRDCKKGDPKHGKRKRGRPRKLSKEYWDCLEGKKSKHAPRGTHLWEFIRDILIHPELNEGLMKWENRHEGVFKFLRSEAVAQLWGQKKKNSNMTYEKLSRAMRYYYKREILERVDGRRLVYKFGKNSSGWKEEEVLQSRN
Particulars: protein: recombinant; tags: N-terminal GST; dsDNA, one strand shown. Summed up:
as §1

The target of another test is CRX (Homo sapiens, UniProt O43186 1-299). To be noted: protein: recombinant; tags: N-terminal GST; dsDNA, one strand shown. The procedure, abridged: as §1
The target of a further test is ETV1 (Homo sapiens, UniProt P50549 1-477). To be noted: protein: recombinant; tags: N-terminal GST; dsDNA, one strand shown. The procedure, abridged:
as §1

Another test addresses T6, ERF (Homo sapiens, UniProt P50548 1-548).
T6 sequence: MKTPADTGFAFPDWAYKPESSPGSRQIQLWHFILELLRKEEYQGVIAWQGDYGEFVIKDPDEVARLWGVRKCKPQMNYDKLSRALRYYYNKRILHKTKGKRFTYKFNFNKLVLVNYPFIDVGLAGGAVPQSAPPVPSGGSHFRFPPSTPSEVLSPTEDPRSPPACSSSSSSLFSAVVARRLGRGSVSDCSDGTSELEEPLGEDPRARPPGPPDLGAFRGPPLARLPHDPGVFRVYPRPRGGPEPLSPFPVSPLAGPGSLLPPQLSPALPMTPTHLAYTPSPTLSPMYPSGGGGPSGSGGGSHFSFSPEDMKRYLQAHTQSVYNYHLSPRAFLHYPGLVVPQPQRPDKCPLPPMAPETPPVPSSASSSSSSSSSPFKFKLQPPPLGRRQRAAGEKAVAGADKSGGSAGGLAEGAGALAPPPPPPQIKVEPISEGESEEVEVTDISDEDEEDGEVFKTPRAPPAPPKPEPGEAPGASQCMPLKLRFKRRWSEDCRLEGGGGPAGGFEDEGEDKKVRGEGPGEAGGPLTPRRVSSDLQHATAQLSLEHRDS
To be noted: protein: recombinant; tags: N-terminal GST; dsDNA, one strand shown. The procedure, abridged:
as §1

In a further test the target is T7, ETV3L (Homo sapiens, UniProt Q6ZN32 1-361).
T7 sequence: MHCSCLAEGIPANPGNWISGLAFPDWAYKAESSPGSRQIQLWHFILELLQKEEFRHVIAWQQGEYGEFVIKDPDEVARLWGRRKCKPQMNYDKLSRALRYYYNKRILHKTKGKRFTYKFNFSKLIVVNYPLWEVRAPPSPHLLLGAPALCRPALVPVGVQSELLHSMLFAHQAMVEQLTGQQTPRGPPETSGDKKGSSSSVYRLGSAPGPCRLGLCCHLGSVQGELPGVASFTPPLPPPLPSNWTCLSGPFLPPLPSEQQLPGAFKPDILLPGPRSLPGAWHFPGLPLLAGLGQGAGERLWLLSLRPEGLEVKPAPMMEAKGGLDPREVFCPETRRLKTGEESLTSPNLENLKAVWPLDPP
To be noted: protein: recombinant; tags: N-terminal GST; dsDNA, one strand shown. Summed up:
as §1

The target in a further test is T8, ETS2 (Homo sapiens, UniProt P15036 1-469).
T8 sequence: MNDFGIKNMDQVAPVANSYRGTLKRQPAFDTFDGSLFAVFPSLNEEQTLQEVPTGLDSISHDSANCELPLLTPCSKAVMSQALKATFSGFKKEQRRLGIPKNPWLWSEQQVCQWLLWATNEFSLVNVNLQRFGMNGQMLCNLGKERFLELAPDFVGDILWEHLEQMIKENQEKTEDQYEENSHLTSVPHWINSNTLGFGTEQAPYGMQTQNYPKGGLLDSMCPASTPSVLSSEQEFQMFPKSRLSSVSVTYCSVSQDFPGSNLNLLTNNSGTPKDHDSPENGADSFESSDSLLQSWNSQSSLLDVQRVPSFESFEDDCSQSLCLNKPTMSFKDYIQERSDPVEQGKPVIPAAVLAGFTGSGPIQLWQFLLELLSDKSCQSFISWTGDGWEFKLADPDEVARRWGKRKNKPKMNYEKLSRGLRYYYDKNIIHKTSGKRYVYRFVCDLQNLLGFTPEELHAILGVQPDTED
Particulars: protein: recombinant; tags: N-terminal GST; dsDNA, one strand shown. The procedure, abridged: as §1

The next test addresses T9, SPDEF (Homo sapiens, UniProt O95238 1-335).
T9 sequence: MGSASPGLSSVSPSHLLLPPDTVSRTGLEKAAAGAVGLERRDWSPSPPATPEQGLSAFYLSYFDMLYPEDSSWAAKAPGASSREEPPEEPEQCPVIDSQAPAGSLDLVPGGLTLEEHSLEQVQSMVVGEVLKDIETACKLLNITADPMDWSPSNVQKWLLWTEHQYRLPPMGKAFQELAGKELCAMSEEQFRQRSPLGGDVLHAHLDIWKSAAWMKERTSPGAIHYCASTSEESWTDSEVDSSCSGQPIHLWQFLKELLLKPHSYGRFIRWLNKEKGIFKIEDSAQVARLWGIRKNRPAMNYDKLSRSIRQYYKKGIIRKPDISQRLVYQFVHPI
Particulars: protein: recombinant; tags: N-terminal GST; dsDNA, one strand shown. Summed up: as §1

The next test deals with T10, ETV7 (Homo sapiens, UniProt Q9Y603 1-341).
T10 sequence: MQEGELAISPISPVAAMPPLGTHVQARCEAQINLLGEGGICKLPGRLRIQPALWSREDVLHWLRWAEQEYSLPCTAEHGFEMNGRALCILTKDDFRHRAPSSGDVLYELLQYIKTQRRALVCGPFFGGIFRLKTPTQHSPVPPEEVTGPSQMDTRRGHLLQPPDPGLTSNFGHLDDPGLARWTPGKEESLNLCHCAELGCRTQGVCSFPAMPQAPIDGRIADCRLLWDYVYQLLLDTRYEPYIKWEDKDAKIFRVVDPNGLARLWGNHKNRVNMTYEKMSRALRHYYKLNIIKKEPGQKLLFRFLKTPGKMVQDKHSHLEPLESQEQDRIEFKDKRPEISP
Particulars: protein: recombinant; tags: N-terminal GST; dsDNA, one strand shown. The procedure, abridged: as §1

For a further test, the target named is T11, ELF5 (Homo sapiens, UniProt Q9UKW6-2 1-255).
T11 sequence: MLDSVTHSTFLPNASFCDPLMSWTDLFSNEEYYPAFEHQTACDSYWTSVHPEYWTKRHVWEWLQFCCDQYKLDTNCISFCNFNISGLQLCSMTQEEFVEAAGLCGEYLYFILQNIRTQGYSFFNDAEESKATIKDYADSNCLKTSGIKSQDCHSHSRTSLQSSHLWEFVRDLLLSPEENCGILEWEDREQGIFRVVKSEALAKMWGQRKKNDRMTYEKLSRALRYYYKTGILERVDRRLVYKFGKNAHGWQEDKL
To be noted: protein: recombinant; tags: N-terminal GST; dsDNA, one strand shown. The procedure, abridged: as §1

In the next test the target is T12, ETV3 (Homo sapiens, UniProt P41162-2 1-143).
T12 sequence: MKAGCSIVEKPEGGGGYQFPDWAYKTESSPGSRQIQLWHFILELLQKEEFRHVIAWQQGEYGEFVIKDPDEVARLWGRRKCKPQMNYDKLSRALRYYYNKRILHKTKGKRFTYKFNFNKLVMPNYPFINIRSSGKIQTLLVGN
To be noted: protein: recombinant; tags: N-terminal GST; dsDNA, one strand shown. The procedure, abridged: as §1

In the next test the target is ETV6 (Homo sapiens, UniProt P41212 1-452). To be noted: protein: recombinant; tags: N-terminal GST; dsDNA, one strand shown. The procedure, abridged: as §1
Sequence of ETV6 (P41212 whole entry): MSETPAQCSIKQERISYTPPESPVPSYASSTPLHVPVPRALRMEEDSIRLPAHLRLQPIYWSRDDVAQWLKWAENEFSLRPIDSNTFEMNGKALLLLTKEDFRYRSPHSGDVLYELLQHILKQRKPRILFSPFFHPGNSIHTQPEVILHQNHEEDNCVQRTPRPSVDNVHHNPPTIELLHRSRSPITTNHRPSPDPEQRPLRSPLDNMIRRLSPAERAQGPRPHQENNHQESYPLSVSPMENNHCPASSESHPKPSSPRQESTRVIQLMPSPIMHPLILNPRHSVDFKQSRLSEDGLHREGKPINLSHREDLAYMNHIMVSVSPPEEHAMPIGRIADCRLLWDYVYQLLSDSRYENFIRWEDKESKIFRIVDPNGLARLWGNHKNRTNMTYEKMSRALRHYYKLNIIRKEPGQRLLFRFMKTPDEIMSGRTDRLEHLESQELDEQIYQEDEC

Sequence of ETV1 (P50549 whole entry): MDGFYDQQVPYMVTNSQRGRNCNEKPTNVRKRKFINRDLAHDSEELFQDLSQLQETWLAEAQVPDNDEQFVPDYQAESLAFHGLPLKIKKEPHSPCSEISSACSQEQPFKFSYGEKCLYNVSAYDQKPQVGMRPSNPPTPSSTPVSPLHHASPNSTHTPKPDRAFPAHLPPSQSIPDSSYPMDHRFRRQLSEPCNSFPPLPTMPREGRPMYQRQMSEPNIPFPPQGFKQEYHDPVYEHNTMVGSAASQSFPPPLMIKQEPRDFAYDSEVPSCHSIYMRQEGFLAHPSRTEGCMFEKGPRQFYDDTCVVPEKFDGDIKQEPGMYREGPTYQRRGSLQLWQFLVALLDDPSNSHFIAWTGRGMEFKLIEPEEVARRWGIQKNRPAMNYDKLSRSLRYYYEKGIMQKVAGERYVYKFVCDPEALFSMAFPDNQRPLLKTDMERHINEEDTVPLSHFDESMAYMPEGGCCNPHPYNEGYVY
Sequence of ELF4 (Q99607 whole entry): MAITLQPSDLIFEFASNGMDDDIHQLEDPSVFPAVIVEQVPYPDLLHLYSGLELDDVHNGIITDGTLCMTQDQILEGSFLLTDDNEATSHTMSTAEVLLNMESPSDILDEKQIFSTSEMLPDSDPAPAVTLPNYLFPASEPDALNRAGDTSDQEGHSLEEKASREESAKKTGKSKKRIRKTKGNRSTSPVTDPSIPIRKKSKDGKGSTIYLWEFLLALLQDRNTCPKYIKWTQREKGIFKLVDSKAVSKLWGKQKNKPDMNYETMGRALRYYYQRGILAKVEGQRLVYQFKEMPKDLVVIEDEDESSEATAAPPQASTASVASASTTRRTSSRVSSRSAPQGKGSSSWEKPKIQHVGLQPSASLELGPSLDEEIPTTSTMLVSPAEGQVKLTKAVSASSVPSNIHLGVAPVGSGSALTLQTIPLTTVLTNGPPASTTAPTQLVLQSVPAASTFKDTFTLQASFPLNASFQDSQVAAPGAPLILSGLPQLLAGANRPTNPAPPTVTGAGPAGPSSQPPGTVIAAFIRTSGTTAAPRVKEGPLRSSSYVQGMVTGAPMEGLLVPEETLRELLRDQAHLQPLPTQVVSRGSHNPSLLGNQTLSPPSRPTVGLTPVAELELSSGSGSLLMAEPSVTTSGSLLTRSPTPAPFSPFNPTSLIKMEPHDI
Sequence of HSF1 (Q00613 whole entry): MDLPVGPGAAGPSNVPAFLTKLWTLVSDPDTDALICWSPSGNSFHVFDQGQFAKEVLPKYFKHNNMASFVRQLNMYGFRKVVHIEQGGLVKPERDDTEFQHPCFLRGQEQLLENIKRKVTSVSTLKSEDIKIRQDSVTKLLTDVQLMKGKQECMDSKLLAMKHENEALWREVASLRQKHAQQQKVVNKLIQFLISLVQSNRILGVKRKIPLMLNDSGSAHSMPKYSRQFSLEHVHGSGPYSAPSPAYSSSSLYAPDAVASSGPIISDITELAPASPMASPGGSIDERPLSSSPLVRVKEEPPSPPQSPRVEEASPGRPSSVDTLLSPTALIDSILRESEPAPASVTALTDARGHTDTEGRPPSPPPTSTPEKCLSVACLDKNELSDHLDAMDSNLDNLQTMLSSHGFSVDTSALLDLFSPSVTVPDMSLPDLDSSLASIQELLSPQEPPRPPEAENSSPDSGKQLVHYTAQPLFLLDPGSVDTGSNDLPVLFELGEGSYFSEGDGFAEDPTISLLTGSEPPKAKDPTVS
Sequence of CRX (O43186 whole entry): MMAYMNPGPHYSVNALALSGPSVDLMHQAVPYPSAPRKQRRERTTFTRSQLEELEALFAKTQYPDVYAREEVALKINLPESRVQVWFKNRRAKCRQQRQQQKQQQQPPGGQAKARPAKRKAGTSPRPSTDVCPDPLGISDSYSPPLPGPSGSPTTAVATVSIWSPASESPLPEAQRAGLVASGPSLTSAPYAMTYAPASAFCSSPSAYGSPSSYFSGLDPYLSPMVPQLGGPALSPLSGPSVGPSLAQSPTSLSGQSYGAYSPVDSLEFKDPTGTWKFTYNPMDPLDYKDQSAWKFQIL
Sequence of ETV5 (P41161 whole entry): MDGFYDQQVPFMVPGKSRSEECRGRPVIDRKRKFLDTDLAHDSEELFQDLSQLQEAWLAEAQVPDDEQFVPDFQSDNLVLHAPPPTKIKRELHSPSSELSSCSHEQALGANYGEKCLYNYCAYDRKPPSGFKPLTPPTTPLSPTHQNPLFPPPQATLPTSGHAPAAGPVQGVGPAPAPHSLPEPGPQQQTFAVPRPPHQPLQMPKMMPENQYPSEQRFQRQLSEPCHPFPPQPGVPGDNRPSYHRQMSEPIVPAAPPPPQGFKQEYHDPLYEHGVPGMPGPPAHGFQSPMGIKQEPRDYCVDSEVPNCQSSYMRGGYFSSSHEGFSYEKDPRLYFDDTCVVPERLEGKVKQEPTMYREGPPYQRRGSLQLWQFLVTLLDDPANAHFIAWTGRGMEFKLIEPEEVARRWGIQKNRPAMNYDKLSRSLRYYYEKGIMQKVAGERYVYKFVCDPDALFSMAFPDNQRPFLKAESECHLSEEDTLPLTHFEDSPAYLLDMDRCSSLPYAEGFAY

AAATAT: the binding signal is 1.28 fold enrichment (6-mer frequency, TF over GST control) with FEV; 1.36 fold enrichment (6-mer frequency, TF over GST control) with ETV5; 1.29 fold enrichment (6-mer frequency, TF over GST control) in the test with HSF1; 1.43 fold enrichment (6-mer frequency, TF over GST control) in the test with SPIC; 1.34 fold enrichment (6-mer frequency, TF over GST control) with ELF4; 1.24 fold enrichment (6-mer frequency, TF over GST control) with ELK4. Also, the binding signal with ETV2 was 1.49 fold enrichment (6-mer frequency, TF over GST control); with ELF3, 1.54 fold enrichment (6-mer frequency, TF over GST control); with CRX, 1.39 fold enrichment (6-mer frequency, TF over GST control); with ETV1 it was 1.39 fold enrichment (6-mer frequency, TF over GST control); with ERF, 1.25 fold enrichment (6-mer frequency, TF over GST control); with ETV3L, 1.32 fold enrichment (6-mer frequency, TF over GST control). The binding signal is 1.37 fold enrichment (6-mer frequency, TF over GST control) with ETS2; 1.35 fold enrichment (6-mer frequency, TF over GST control) in the test with SPDEF; 1.4 fold enrichment (6-mer frequency, TF over GST control) with ETV7; 1.41 fold enrichment (6-mer frequency, TF over GST control) with ELF5; 1.29 fold enrichment (6-mer frequency, TF over GST control) with ETV3; 1.43 fold enrichment (6-mer frequency, TF over GST control) with ETV6.
